Laboratory results: the supplement of paper PMC10849652
About 7,900 targets were measured; listed, in parts, are those with a hit and a random draw of the rest. About 0.6% of all pairs of compound and target were hits. Values without a mark were called inactive.

Columns and labels:
Assay in all cases: log2 fold change, soluble protein after heating vs DMSO (PISA); higher = thermal stabilisation; K562 cells, 10 uM, 30 min; active = over 0.2 and 3.5 SD of the protein, either way, in both replicates (recomputed)
[1] = compound: COC1=CC=C(C=C1)CN2C=CC3=C2C=C(C=C3)C(=O)NO
Outline: (§1)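 K562 cells at 2×10^6 cells/mL were exposed to 10 μM compound for 30 min, then aliquots were heated for 3 min across 48°C-58°C, pooled, and extracted in PBS containing 0.5% NP-40 at 4°C. The supernatant after 21,000xg for 90 min was taken as soluble protein and measured by TMTpro 16plex LC-MS/MS with channel sums equalised. Thermal stability is reported relative to control samples, with values from duplicates. Fold changes are given on a log2 scale.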

[2] = compound: CON(C)C(=O)N1N=C(c2cc(F)ccc2F)S[C@@]1(CCCN)c1ccccc1 [filanesib]
Outline: as §1

[3] = compound: CO[C@H]1C[C@@H]2CC[C@@H](C)[C@@](O)(O2)C(=O)C(=O)N2CCCC[C@H]2C(=O)O[C@H]([C@H](C)C[C@@H]2CC[C@H](n3cnnn3)[C@H](OC)C2)CC(=O)[C@H](C)/C=C(\C)[C@@H](O)[C@@H](OC)C(=O)[C@H](C)C[C@H](C)/C=C/C=C/C=C/1C [zotarolimus]
Outline: as §1

[4] = compound: COc1cc(C(=O)O)ccc1NC(=O)[C@@H]1N[C@@H](CC(C)(C)C)[C@](C#N)(c2ccc(Cl)cc2F)[C@H]1c1cccc(Cl)c1F [idasanutlin]
Outline: as §1

[5] = compound: COc1cc(Nc2ncc3c(n2)-c2ccc(Cl)cc2C(c2c(F)cccc2OC)=NC3)ccc1C(=O)O [alisertib]
Outline: as §1

[6] = compound: COc1cc2nc(-c3cc(F)ccc3O)nc(N[C@@H]3CNC[C@H]3C(C)(C)O)c2cc1OC
Outline: as §1

[7] = compound: COc1cc2ncnc(Nc3ccc(F)c(Cl)c3)c2cc1OCCCN1CCOCC1 [gefitinib]
Outline: as §1

[8] = compound: COc1cccc2cc(-c3nc([C@H]4CC[C@H](C(=O)O)CC4)n4ncnc(N)c34)[nH]c12
Outline: as §1

[9] = compound: CS(=O)(=O)CCNCc1ccc(-c2ccc3ncnc(Nc4ccc(OCc5cccc(F)c5)c(Cl)c4)c3c2)o1 [lapatinib]
Outline: as §1

[10] = compound: CS(=O)(=O)N1CCN(Cc2cc3nc(-c4cccc5[nH]ncc45)nc(N4CCOCC4)c3s2)CC1 [pictilisib]
Outline: as §1

UniProt Q9P2N5, sequence (Q9P2N5 whole entry, looked up): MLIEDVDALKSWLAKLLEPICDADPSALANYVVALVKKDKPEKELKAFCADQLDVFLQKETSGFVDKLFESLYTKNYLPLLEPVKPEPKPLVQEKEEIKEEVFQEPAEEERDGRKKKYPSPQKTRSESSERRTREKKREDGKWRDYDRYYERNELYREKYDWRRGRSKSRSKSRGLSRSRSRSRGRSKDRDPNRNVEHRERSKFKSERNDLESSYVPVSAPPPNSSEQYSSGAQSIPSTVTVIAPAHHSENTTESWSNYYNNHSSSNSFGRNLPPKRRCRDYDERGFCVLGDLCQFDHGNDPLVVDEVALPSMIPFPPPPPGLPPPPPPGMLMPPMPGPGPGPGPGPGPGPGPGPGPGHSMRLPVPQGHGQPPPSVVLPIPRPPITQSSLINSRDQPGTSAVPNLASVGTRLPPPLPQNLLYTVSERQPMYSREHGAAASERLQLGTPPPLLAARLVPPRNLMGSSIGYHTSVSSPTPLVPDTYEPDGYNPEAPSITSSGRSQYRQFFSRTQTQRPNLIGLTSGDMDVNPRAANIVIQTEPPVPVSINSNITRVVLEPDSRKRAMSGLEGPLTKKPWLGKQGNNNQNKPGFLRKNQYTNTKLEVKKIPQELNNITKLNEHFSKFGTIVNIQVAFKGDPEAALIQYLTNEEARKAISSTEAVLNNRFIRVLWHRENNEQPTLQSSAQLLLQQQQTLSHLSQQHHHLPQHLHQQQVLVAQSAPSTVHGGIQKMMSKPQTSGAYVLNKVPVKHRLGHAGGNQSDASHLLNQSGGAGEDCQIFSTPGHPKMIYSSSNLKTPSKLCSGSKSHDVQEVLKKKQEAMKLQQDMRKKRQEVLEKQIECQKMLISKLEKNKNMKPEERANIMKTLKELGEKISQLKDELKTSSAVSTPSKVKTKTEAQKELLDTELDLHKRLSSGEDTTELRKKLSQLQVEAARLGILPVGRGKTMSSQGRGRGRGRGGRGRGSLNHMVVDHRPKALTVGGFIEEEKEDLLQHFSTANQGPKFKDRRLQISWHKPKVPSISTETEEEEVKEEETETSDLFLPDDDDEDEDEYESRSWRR
UniProt P35244, sequence (P35244 whole entry, looked up): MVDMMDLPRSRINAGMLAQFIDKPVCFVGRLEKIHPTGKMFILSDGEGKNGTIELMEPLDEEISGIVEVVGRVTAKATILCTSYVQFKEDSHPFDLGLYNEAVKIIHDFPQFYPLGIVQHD
UniProt Q5T8P6, sequence (Q5T8P6 whole entry, looked up): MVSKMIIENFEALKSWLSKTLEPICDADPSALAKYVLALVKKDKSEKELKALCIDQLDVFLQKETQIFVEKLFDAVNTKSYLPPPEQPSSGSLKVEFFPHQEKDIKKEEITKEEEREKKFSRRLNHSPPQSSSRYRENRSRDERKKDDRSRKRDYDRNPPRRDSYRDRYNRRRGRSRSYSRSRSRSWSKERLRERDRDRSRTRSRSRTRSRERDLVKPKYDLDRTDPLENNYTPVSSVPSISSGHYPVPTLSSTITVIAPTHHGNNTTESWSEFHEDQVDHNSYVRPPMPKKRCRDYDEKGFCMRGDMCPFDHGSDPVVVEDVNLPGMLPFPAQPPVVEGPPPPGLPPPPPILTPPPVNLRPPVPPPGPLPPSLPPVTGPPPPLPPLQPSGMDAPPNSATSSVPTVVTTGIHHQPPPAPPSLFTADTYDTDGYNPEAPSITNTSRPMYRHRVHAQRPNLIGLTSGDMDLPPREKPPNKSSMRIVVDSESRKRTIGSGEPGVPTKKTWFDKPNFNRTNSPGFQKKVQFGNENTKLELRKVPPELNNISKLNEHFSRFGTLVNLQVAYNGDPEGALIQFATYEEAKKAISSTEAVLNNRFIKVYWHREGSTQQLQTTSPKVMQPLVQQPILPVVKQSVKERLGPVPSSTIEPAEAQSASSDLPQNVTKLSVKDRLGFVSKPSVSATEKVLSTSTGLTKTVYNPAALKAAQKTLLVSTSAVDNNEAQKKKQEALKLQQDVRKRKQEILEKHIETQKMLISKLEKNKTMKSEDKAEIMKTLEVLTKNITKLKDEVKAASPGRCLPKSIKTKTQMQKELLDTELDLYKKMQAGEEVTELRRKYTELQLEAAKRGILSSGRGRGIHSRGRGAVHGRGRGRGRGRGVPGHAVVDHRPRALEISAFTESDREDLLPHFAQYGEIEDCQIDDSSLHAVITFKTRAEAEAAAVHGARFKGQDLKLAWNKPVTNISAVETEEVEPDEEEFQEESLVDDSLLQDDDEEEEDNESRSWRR
UniProt Q9BQY4, sequence (Q9BQY4 whole entry, looked up): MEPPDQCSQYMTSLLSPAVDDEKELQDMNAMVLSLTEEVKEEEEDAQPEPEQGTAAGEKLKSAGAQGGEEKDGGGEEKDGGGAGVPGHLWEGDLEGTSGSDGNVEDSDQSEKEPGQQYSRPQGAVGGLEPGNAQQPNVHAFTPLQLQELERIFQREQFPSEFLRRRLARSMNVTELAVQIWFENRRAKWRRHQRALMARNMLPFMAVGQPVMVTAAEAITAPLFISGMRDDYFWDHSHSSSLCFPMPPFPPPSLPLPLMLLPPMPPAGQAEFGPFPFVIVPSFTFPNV
UniProt Q5JTH9, sequence (Q5JTH9 whole entry, looked up): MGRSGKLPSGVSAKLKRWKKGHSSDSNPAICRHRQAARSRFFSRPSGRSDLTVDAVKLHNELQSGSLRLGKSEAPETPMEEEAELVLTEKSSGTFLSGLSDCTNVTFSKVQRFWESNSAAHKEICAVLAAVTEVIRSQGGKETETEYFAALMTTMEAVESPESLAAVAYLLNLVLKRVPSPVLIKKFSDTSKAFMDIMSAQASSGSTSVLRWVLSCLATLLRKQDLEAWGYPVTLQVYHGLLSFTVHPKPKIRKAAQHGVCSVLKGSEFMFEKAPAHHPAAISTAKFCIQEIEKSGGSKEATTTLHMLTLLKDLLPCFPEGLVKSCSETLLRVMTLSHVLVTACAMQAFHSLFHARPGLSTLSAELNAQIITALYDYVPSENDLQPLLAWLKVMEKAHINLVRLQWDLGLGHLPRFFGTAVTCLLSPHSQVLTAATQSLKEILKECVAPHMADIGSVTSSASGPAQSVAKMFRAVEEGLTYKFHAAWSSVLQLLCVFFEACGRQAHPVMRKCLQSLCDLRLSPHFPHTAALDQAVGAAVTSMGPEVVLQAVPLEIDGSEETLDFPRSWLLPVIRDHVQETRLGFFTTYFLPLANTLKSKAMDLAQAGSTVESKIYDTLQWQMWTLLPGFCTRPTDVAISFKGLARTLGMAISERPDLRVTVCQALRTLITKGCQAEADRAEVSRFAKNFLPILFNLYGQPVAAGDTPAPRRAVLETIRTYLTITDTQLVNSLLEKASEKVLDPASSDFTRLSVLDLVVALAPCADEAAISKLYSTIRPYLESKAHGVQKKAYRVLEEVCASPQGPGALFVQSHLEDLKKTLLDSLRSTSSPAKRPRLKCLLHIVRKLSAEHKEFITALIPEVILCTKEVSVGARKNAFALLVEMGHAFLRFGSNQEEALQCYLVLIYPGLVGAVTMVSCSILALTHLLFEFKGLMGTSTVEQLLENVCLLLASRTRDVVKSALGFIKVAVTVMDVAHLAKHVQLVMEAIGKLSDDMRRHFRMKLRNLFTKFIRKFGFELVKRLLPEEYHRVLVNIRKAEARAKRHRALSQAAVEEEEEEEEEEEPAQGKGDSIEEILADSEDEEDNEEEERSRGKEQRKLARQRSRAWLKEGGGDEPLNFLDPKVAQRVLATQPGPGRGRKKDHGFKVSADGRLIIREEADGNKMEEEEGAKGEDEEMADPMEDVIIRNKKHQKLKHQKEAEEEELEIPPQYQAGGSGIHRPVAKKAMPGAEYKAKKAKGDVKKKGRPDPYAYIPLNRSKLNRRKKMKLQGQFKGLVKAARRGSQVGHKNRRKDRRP
UniProt Q96DX4, sequence (Q96DX4 whole entry, looked up): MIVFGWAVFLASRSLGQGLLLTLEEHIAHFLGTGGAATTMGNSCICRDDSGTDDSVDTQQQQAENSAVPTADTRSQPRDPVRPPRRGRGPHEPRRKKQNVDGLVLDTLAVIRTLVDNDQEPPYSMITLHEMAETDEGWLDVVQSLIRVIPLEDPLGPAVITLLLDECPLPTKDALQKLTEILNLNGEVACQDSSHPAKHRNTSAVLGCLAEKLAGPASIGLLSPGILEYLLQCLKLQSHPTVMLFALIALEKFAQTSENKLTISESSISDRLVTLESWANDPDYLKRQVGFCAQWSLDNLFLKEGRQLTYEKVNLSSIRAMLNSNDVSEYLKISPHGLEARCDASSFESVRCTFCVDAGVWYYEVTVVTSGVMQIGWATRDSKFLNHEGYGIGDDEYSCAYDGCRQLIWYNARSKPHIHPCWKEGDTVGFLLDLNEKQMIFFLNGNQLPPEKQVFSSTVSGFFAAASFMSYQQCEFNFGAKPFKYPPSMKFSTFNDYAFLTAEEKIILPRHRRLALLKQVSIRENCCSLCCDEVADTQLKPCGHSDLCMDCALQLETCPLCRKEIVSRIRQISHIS
UniProt P58004, sequence (P58004 whole entry, looked up): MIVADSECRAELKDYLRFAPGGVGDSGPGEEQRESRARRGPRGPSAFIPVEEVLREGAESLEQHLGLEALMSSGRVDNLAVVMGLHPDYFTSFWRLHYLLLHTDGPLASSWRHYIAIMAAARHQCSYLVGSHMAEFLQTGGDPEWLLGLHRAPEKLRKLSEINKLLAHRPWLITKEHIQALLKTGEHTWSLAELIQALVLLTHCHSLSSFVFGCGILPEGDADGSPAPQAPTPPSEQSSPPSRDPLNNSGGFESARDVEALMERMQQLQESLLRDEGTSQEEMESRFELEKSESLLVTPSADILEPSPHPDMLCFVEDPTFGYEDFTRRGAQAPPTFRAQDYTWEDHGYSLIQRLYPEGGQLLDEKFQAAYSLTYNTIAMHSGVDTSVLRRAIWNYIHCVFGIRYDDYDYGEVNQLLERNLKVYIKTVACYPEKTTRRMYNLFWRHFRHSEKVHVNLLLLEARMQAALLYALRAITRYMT
UniProt O95059, sequence (O95059 whole entry, looked up): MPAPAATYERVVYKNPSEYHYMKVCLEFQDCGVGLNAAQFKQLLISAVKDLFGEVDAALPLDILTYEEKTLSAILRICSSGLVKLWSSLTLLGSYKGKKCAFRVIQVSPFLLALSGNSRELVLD

Target | log2 fold change [1] | log2 fold change [2] | log2 fold change [3] | log2 fold change [4] | log2 fold change [5] | log2 fold change [6] | log2 fold change [7] | log2 fold change [8] | log2 fold change [9] | log2 fold change [10]
RCN3 (UniProt Q96D15) | -0.065 | 0.054 | -0.068 | -0.122 | 0 | 0.043 | 0 | 0.132 | -0.025 | 0.087
SDHAF4 (UniProt Q5VUM1) | -0.072 | 0.034 | -0.01 | -0.223 | -0.073 | -0.026 | 0.026 | 0.096 | -0.154 | –
SCCPDH (UniProt Q8NBX0) | 0.436 (active) | 0.139 | 0.349 | 0.025 | -0.058 | -0.026 | -0.016 | 0.076 | 0.015 | 0.135
SACM1L (UniProt Q9NTJ5) | 0.044 | -0.081 | 0.029 | -0.027 | -0.05 | -0.039 | 0.086 | 0.023 | 0.028 | -0.038
RAB9A (UniProt P51151) | 0.022 | -0.074 | 0.024 | -0.026 | -0.021 | 0.008 | 0.015 | 0.067 | -0.026 | -0.011
RSF1 (UniProt Q96T23) | 0.267 | -0.078 | 0.023 | -0.147 | -0.067 | -0.018 | 0.037 | -0.17 | 0.004 | 0.114
RPA3 (UniProt P35244) | 0.054 | -0.038 | 0.056 | -0.064 | 0.073 | -0.05 | -0.01 | -0.048 | 0.04 | 0.046
RAB8B (UniProt Q92930) | 0.258 | -0.076 | 0.045 | -0.017 | -0.035 | -0.064 | 0.021 | -0.076 | 0.023 | -0.096
RTN4IP1 (UniProt Q8WWV3) | 0.206 | -0.081 | 0.097 | 1.17 (active) | -0.22 | -0.013 | 0.125 | 0.256 | 0.003 | -0.003
ROR2 (UniProt Q01974) | -0.172 | -0.017 | 0.082 | 0 | -0.013 | 0.022 | 0.009 | 0.012 | 0.021 | -0.079
RNPEP (UniProt Q9H4A4) | 0.008 | -0.083 | 0.044 | -0.02 | -0.018 | -0.009 | -0.023 | 0 | 0.043 | 0.008
SETMAR (UniProt Q53H47) | -0.135 | -0.065 | 0.048 | -0.037 | 0.014 | -0.002 | -0.044 | 0.004 | 0.018 | -0.009
RPP14 (UniProt O95059) | -0.006 | 0.046 | 0.004 | -0.038 | -0.051 | -0.053 | -0.022 | 0.047 | 0.042 | -0.19
RECQL (UniProt P46063) | 0.022 | -0.091 | 0.035 | -0.056 | -0.061 | -0.038 | -0.004 | 0.031 | 0.043 | 0.024
SFXN5 (UniProt Q8TD22) | -0.104 | -0.007 | 0.025 | -0.172 | 0.027 | -0.019 | -0.013 | 0.035 | 0.017 | 0.061
RPS5 (UniProt P46782) | 0.004 | 0.089 | 0.011 | 0.094 | -0.11 | -0.056 | -0.052 | -0.126 | 0.081 | -0.099
RPS4X (UniProt P62701) | -0.059 | 0.314 | -0.001 | 0.148 | -0.099 | -0.038 | -0.048 | -0.222 | 0.102 | -0.155
RHOXF2 (UniProt Q9BQY4) | 0.017 | 0.013 | -0.039 | 0.02 | -0.068 | -0.001 | -0.021 | 0.056 | -0.028 | 0.088
RPS6KA1 isoform 2 (UniProt Q15418) | 0.087 | -0.022 | 0.025 | -0.016 | -0.01 | -0.202 | -0.062 | 0 | 0.013 | -0.053
SART3, A0A499FI31 | 0.059 | -0.036 | 0.054 | -0.044 | -0.042 | -0.192 | -0.019 | -0.019 | 0.016 | -0.083
SHCBP1 (UniProt Q8NEM2) | -0.014 | 0.059 | 0.103 | -0.023 | 0.134 | 0.102 | 0 | -0.056 | -0.13 | -0.057
SGPL1 (UniProt O95470) | -0.064 | 0.107 | -0.011 | 0.051 | -0.046 | 0.012 | 0.001 | -0.115 | 0.04 | -0.013
RTF2 (UniProt Q9BY42) | -0.021 | 0.09 | 0.03 | 0.066 | 0.024 | 0.036 | 0.049 | 0 | 0.026 | -0.027
SESN2 (UniProt P58004) | 0.013 | -0.174 | 0.099 | -0.107 | -0.005 | -0.112 | 0.08 | -0.085 | 0.25 | 0.167
RBM27 (UniProt Q9P2N5) | -0.025 | 0.094 | 0.027 | 0.075 | 0.02 | -0.058 | 0.057 | 0.018 | 0.051 | -0.08
RBM26 isoform 2 (UniProt Q5T8P6) | 0.086 | -0.071 | 0.03 | -0.025 | 0.093 | -0.045 | 0.064 | 0.009 | 0.034 | 0.059
RSPRY1 (UniProt Q96DX4) | -0.065 | 0.01 | -0.01 | -0.061 | -0.051 | -0.006 | 0.048 | 0.031 | 0.046 | 0.054
RAC3 (UniProt P60763) | 0.025 | 0.031 | 0.125 | 0.017 | -0.038 | -0.067 | 0.017 | 0.026 | 0.061 | 0.071
SCG3 (UniProt Q8WXD2) | 0.002 | -0.001 | -0.044 | -0.056 | 0.128 | -0.082 | 0.089 | -0.236 | 0.07 | -0.086
RRP12 (UniProt Q5JTH9) | -0.03 | 0.288 | -0.046 | 0.032 | 0.204 | 0.222 | -0.104 | -0.222 | -0.128 | 0.032
